# Compound activity (PubChem BioAssay)
# Shown is part of a subset that was picked to be rich in hits.
# AmpC no deterg – qHTS Inhibitors of AmpC Beta-Lactamase (assay without detergent). AID 485341, 2010. actives 0.52% (n = 330,000). P00811. Potency, µM (doses to about 57.1 µM), actives largely listed as inhibitors. AmpC nitrocefin hydrolysis, absorbance 480 nm, 0.0001% Triton; further: nearly all actives have a fitted effect of over 20% in size
# Target sequence (P00811 whole entry, looked up): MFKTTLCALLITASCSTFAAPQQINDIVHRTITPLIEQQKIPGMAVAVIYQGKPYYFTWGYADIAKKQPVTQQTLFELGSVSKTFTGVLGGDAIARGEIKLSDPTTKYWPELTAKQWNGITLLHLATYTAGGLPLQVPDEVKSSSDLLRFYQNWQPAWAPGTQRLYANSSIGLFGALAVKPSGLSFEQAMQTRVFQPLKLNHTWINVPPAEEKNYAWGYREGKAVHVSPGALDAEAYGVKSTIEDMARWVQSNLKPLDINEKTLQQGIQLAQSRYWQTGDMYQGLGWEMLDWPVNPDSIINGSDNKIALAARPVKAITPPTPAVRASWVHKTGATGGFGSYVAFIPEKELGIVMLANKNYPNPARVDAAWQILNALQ
#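 AmpC (5.3 nM in the dispensed reagent) in 20 mM phosphate pH 7.0 with 0.01% (detergent screen) or 0.0001% Triton X-100 was preincubated with compounds for 15 min at room temperature. Nitrocefin was then added from an 800 uM solution, and hydrolysis was followed at 480 nm.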
# CHX counter – Cycloheximide Counterscreen for Small Molecule Inhibitors of Shiga Toxin | cell reporter, cycloheximide protein synthesis inhibition counterscreen | max response, % | actives 12% (n = 300,000); in the data active means max response mostly above about 13%, no sharp cut-off; inactive means mostly below about 14%; further: read at 38.3 µM for the half of the compounds with a filed dose
# Shiga inhibitor – A qHTS for Small Molecule Inhibitors of Shiga Toxin | Vero cells, Shiga toxin protein synthesis inhibition reporter | inhibition, % at 38.7 µM | actives 9.2% (n = 290,000) | AID 2315, 2010; in the data active means inhibition mostly above about 28%, no sharp cut-off; inactive means mostly below about 43%
# NS1 function inh – qHTS Assay for Inhibitors of Influenza NS1 Protein Function; AID 2326, 2010; actives 0.4% (n = 270,000); Potency, µM (doses to about 46.1 µM); calls by dose curve; further: actives are rising curves; nearly all actives have a fitted effect of over 50% in size
#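 In this qHTS, NS1 from influenza A is expressed in budding yeast, where it slows growth. Cells are switched from glucose to 2% galactose medium (pH 6.0, -URA), treated with compound, and growth recovery is read at OD600.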
# AmpC detergent – qHTS Inhibitors of AmpC Beta-Lactamase (assay with detergent). P00811. AmpC hydrolysis of nitrocefin, absorbance 480 nm, 0.01% Triton. Potency, µM (titrated, usually from 114 µM), usual class: inhibitors. actives 0.041% (n = 370,000). AID 485294, 2010; further: nearly all actives have a fitted effect of over 25% in size
#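 AmpC (5.3 nM in the dispensed reagent) in 20 mM phosphate pH 7.0 with 0.01% (detergent screen) or 0.0001% Triton X-100 was preincubated with compounds for 15 min at room temperature. Nitrocefin was then added from an 800 uM solution, and hydrolysis was followed at 480 nm.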
# Numbers stand for hits; i = inactive; ? = inconclusive; nt = no result shown; + = active, no number. Unless noted, the call rests on the fitted dose curve; in most records, active means well fitted curve in the direction sought with a large enough effect; inconclusive means small, poorly fitted or top-dose-only effect, or another doubt; inactive means no such curve, though single readings can be large; an effect the other way counts as inactive or inconclusive.
SMILES,AmpC no deterg,CHX counter,Shiga inhibitor,NS1 function inh,AmpC detergent
CC(=O)N1CCN=C1SCc1cccc(C)c1,i,i,i,i,i
Cc1ccsc1CN(C)Cc1nc(C2CC2)no1,i,i,i,i,i
Cc1ccc(O)c(C2=Nc3ccccc3N=C(c3ccc([N+](=O)[O-])cc3)C2)c1,i,25,i,i,i
Cc1ccc(-n2sc3ccccc3c2=O)cc1,i,18.2,i,i,?
COCCN(CCOC)C(=O)c1cc2c(=O)n3ccccc3nc2s1,i,33.7,i,i,i
O=C(N/N=C/c1ccccc1C(F)(F)F)c1ccc(O)cc1,i,26,69,nt,?
O=C(NNC(=O)C1CC=CCC1)c1ccccc1Cl (stereo unspecified),i,19.7,i,i,i
Cn1nnc(NC(=S)NC(=O)c2cc3ccccc3o2)n1,i,11,i,i,i
COc1ccc(OC)c(NC(=O)CSc2cn(CC(=O)N3CCOCC3)c3ccccc23)c1,nt,nt,nt,nt,i
CCCCNC(=O)COCc1cc(-c2ccc3c(c2)OCO3)on1,i,i,47,i,i
Cc1ccc(S(=O)(=O)N(CC(=O)Nc2ccc3c(c2)OCO3)c2ccc(C)c(Cl)c2)cc1,nt,nt,nt,nt,i
COCCNC(=O)COC(=O)/C=C/c1cnc2ccccc2n1,i,i,i,i,?
CN(C)c1ccc(C(O)Cc2nc3ccccc3n2C)cc1 (stereo unspecified),i,25,63,i,i
Cc1ccc(NC(=O)c2cnccn2)nc1,i,i,i,i,i
Cc1c(NC(=O)OCCNC(=O)COc2c(Cl)cccc2Cl)sc(=S)n1C,i,i,i,i,i
Cc1ccc(NC(=O)CSc2ncccn2)c([N+](=O)[O-])c1,i,28,82,nt,i
O=C(Nc1ccccc1C(F)(F)F)c1cc(-c2ccco2)on1,i,i,58,i,i
COC(=O)CC(NS(=O)(=O)c1cccs1)c1ccc2c(c1)OCO2 (stereo unspecified),i,i,i,i,i
O=C(CSC(=S)N1CCCC1)c1ccccc1,i,48,67,i,i
NC(=O)c1ccccc1OCCOCCOCCOc1ccccc1C(N)=O,i,i,i,i,i
COc1ccc(C2CC(=O)Oc3c(C(CCN4CCOCC4)c4ccc5c(c4)OCO5)c(OC)cc(OC)c32)cc1 (stereo unspecified),nt,i,i,nt,nt
CN(C)c1ccc(NC(=O)CCCc2ccccc2)cc1,i,36,100,i,i
Clc1ccccc1OCCn1nnc2ccccc21,i,45,63,i,i
C/C(=N\NC(=O)c1ccccc1Cl)c1ccccn1,i,28,85,i,i
COC(=O)c1cccc(NC(=O)NC(=O)c2ccc(Cl)cc2)c1,i,i,i,i,i
SMILES,AmpC no deterg,CHX counter,Shiga inhibitor,NS1 function inh,AmpC detergent
CCC1=NN2C(=N)/C(=C\c3cccn3-c3ccc(C)cc3C)C(=O)N=C2S1,25.1µM,i,i,nt,?
Cc1ccc2nc(NC(=O)c3ccc(OCC4CCCO4)cc3)sc2c1 (stereo unspecified),i,46,92,i,i
COc1ccc(NC(=O)Nc2ccc(Br)cn2)cc1,i,i,77,i,i
O=C(Cn1cnc2c(oc3ccccc32)c1=O)NCc1ccccc1,i,i,i,i,?
COc1ccc(C(O)(C(=O)NNc2ccc(C)cc2)c2cccs2)cc1 (stereo unspecified),i,i,i,i,?
Cc1cc(C)cc(N=c2c([N+](=O)[O-])nn(-c3ccc4c(c3)OCCO4)n2O)c1,i,17,i,nt,i
O=S(=O)(Nc1cccc2ccccc12)c1cccc2ccccc12,nt,i,i,nt,nt
CCN(CC)c1ccc(/C=C(/C#N)c2nc3ccccc3[nH]2)c(OC(C)C)c1,i,47.6,119.2,i,i
CC(C)c1ccc(NC(=O)COC(=O)c2cc(=O)[nH]c3ccccc23)cc1,i,nt,nt,nt,i
CC(C)c1ccc(C(O)c2nc3ccccc3n2C)cc1 (stereo unspecified),i,i,i,i,i
COc1ccc(N2CCN(C(=O)C3Cc4ccccc4N3C(C)=O)CC2)cc1 (stereo unspecified),nt,nt,nt,nt,i
COc1ccccc1CNc1ncnc2c1nc1n2CCCC1,nt,nt,nt,nt,i
Cc1cc(C(=O)CSc2ncccn2)c(C)n1Cc1ccco1,i,46,79,nt,i
C[C@H](CO)N1C[C@H](C)[C@@H](CN(C)Cc2ccc(Oc3ccccc3)cc2)Oc2c(NS(=O)(=O)c3cn(C)cn3)cccc2C1=O,i,nt,nt,nt,nt
Cc1ccc2oc3nc(C)c(C(=O)Nc4cccc(C(F)(F)F)c4)cc3c(=O)c2c1,i,i,i,i,i
O=[N+]([O-])c1cccc(COc2ncnc3cc([N+](=O)[O-])ccc23)c1,i,i,i,i,i
CCc1ccc(NC(=O)N(CCCOC(C)C)C2CCN(C(C)=O)CC2)cc1,i,i,i,i,i
CC(C)(C)c1c2c(c(C(C)(C)C)c3c1OCN(Cc1ccccc1)C3)OCN(Cc1ccccc1)C2,nt,nt,nt,i,nt
CC1C/C(=N/Nc2ccc([N+](=O)[O-])cc2[N+](=O)[O-])CC(C)(C)C1 (stereo unspecified),i,i,i,i,?
CCOc1ccc(-c2cc(CCCC(=O)NCc3cccnc3)no2)cc1,i,51,65,i,?
Cc1cccc(/C=C2\Oc3cc(OS(C)(=O)=O)ccc3C2=O)c1,i,26,i,i,?
CC(C)[C@H](N)c1nnc(SC/C=C/c2ccccc2)o1,i,i,i,i,i
COc1ccc(Nc2nc(N)nc(CN3CCOCC3)n2)cc1,i,i,i,i,?
O=C(c1cc2c(=O)n3ccccc3nc2s1)N1CCc2ccccc2C1,i,11,i,nt,?
Cc1cccc(NC(=S)NCC23C=CC(O2)C2C(=O)N(c4ccc(Cl)cc4)C(=O)C23)c1 (stereo unspecified),i,i,i,i,i
SMILES,AmpC no deterg,CHX counter,Shiga inhibitor,NS1 function inh,AmpC detergent
CC(NC(=O)c1csc2ccccc12)C1CCCO1 (stereo unspecified),i,32,63,i,i
Oc1ccc(Nc2ncnc3ccccc23)cc1,i,i,i,i,i
CC(/C=C/c1ccc2c(c1)OCO2)=N\NC(=O)c1cccc([N+](=O)[O-])c1,i,20,i,i,i
CN(C)CCOC(=O)c1ccc(N)cc1,nt,nt,nt,i,nt
COc1ccc(NC(=O)CCN2C(=O)c3ccccc3S2(=O)=O)c(OC)c1,i,i,i,nt,i
Fc1ccc(N2CCN(c3ncnc4nc[nH]c34)CC2)cc1,20µM,i,i,i,?
Cc1cc(C(=O)Nc2ccccc2C(F)(F)F)no1,i,i,i,i,?
O=C(Cn1c(=O)c2ccccc2n(CC(=O)Nc2ccc(F)cc2F)c1=O)NCCc1ccccc1,nt,nt,nt,nt,i
Cc1ccc(OCCCSc2ncccn2)cc1C,i,44,74,i,i
Cc1ccc(NC(=O)CCC(=O)N/N=C/c2ccccc2O)cc1,i,i,i,i,i
CC1(C)OC(=O)C(=NNc2ccc(Cl)cc2)C(=O)O1,i,59.8,63.0,i,i
C=CCN(c1ccc(C(=O)Nc2ccc3c(c2)OCO3)cc1)S(C)(=O)=O,i,13.3,i,i,i
CCc1ccc(NC(=O)c2cc(C(C)C)on2)cc1,i,36,65,i,i
